# Measured values: PubChem BioAssay (NCI)
# About 79,000 compounds went through this panel and 15% of them were active in at least one assay; those are over-represented in the sample as a whole. A number with no mark means an inactive call. Active and inactive are the calls of the source. Rule as the data show it: active = growth inhibition above about 70%; inactive = the rest.
# Experiments:
# [1] = NCI Yeast Anticancer Drug Screen. Data for the rad52 strain (AID 147);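 also: 0% = growth of vehicle-treated control cultures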; settings: S. cerevisiae rad52 mutant growth inhibition, active compounds read high
# In short: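 Screen used a yeast mutant impaired in DNA repair. After compound exposure, growth was measured. Values reflect inhibition compared with vehicle-treated cells.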
# [2] = NCI Yeast Anticancer Drug Screen. Data for the wt1 strain (AID 149);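 also: 0% = growth of vehicle-treated wt1 cultures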; settings: S. cerevisiae wt1 strain (SPY 50644) growth inhibition, active compounds read high
# In short: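 Growth inhibition read against vehicle controls after compound exposure of the wt1 yeast strain.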
# [3] = NCI Yeast Anticancer Drug Screen. Data for the mgt1 strain (AID 153); settings: S. cerevisiae mgt1 mutant growth inhibition, active compounds read high
# In short: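 Genetically defined yeast (mgt1) treated with compound; inhibition of growth expressed against vehicle-treated controls.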
# [4] = NCI Yeast Anticancer Drug Screen. Data for the rad50 strain (AID 155);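 also: 0% = growth of vehicle-only cultures of the same strain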; settings: S. cerevisiae rad50 strain growth inhibition, active compounds read high
# In short: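 Readout: growth inhibition relative to vehicle-treated cultures. Compound exposure was carried out in a genetically defined yeast strain deficient in DNA damage repair.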
# [5] = NCI Yeast Anticancer Drug Screen. Data for the mec2-1 strain (AID 157); settings: S. cerevisiae mec2-1 strain, active compounds read high
# In short: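 Readout is yeast growth inhibition, normalised to vehicle-treated controls, in the mec2-1 strain exposed to compound.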
# [6] = NCI Yeast Anticancer Drug Screen. Data for the rad14 strain (AID 159);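 also: 0% = growth of vehicle-treated control cultures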; settings: S. cerevisiae rad14 strain growth inhibition, active compounds read high
# In short: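 Growth inhibition vs vehicle controls; genetically altered yeast strain (DNA damage repair defect) treated with test compounds.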
# [7] = NCI Yeast Anticancer Drug Screen. Data for the sgs1 mgt1 strain (AID 161);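 also: 0% = growth of cultures given vehicle only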; settings: S. cerevisiae sgs1 mgt1 strain, active compounds read high
# In short: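 Yeast cells carrying a defined DNA-repair defect were exposed to test compounds. Growth inhibition was measured relative to vehicle-treated controls.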
# [8] = NCI Yeast Anticancer Drug Screen. Data for the CLN2oe strain (AID 163);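 also: 0% = growth of vehicle-only control cultures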; settings: S. cerevisiae CLN2oe strain, active compounds read high
# In short: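 Values reflect how much compound exposure reduced yeast growth, referenced to vehicle-exposed cells. Assay organism is a strain with a defined genetic change affecting cell-cycle control.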
# [9] = NCI Yeast Anticancer Drug Screen. Data for the cln2 rad14 strain (AID 165);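 also: 0% = growth equal to vehicle treated cultures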; settings: S. cerevisiae cln2 rad14 strain, active compounds read high
# In short: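 Relative to vehicle controls, growth inhibition of compound-treated cln2 rad14 yeast was recorded.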
# [10] = NCI Yeast Anticancer Drug Screen. Data for the bub3 strain (AID 167); settings: S. cerevisiae bub3 mutant strain, active compounds read high
# In short: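 Readout: yeast growth inhibition, expressed relative to vehicle-only wells. The test organism is a mutant strain from a panel with lesions in DNA repair or checkpoint genes.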
# [11] = NCI Yeast Anticancer Drug Screen. Data for the wt2 strain (AID 169);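 also: 0% = growth of vehicle-treated yeast cultures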; settings: S. cerevisiae wt2 strain growth inhibition, active compounds read high
# In short: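 Values express reduction in yeast growth under compound treatment, referenced to vehicle-treated cells.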
# [12] = NCI Yeast Anticancer Drug Screen. Data for the mlh1 strain (AID 171);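 also: 0% = growth of vehicle-treated control cultures of the same strain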; settings: S. cerevisiae mlh1 strain growth inhibition, active compounds read high
# In short: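 Steps: expose the defined-mutant yeast strain to compound; expose a parallel culture to vehicle; measure growth; express compound effect as inhibition relative to the vehicle culture.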
# [13] = NCI Yeast Anticancer Drug Screen. Data for the sgs1 strain (AID 173);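 also: 0% = growth of vehicle-only control cultures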; settings: S. cerevisiae sgs1 mutant, active compounds read high
# In short: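 Treat defined-mutant yeast with compound; measure growth; calculate inhibition relative to vehicle-treated cells.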
# [14] = NCI Yeast Anticancer Drug Screen. Data for the mlh1 rad18 strain (AID 175); settings: S. cerevisiae mlh1 rad18 strain growth inhibition, active compounds read high
# In short: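 Test agents were incubated with a yeast strain of defined genotype (DNA damage repair defect). Inhibition of growth was derived by comparison with vehicle-exposed cultures.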
# [15] = NCI Yeast Anticancer Drug Screen. Data for the rad18 strain (AID 177); settings: S. cerevisiae rad18 mutant growth inhibition, active compounds read high
# In short: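 A genetically defined yeast mutant impaired in DNA damage repair was treated with test compounds, then its growth was measured against cultures receiving vehicle alone.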
# [16] = at 5.0 µM (retest, dose inferred, filed as 0.5)
# [17] = at 50.0 µM (retest, dose inferred, filed as 5.0)
smiles,measurement,setting,value
O=S(=O)(c1cccc(C(F)(F)F)c1)N1c2ccccc2-n2cccc2C1c1cccnc1 (stereo not drawn),growth inhibition,[1]; at 1.2 µM,-23%
same,growth inhibition,[1]; at 3.7 µM,7%
same,growth inhibition,[1]; at 11.0 µM,87% (active)
same,growth inhibition,[1]; at 33.0 µM,95% (active)
same,growth inhibition,[1]; at 100.0 µM,91% (active)
same,growth inhibition,[2]; at 1.2 µM,-22%
same,growth inhibition,[2]; at 3.7 µM,-8%
same,growth inhibition,[2]; at 11.0 µM,55%
same,growth inhibition,[2]; at 33.0 µM,92% (active)
same,growth inhibition,[2]; at 100.0 µM,89% (active)
same,growth inhibition,[3]; at 1.2 µM,-43%
same,growth inhibition,[3]; at 3.7 µM,-16%
same,growth inhibition,[3]; at 11.0 µM,78% (active)
same,growth inhibition,[3]; at 33.0 µM,94% (active)
same,growth inhibition,[3]; at 100.0 µM,92% (active)
same,growth inhibition,[4]; at 1.2 µM,-15%
same,growth inhibition,[4]; at 3.7 µM,5%
same,growth inhibition,[4]; [16],27%
same,growth inhibition,[4]; at 11.0 µM,85% (active)
same,growth inhibition,[4]; at 33.0 µM,92% (active)
same,growth inhibition,[4]; [17],96% (active)
same,growth inhibition,[4]; at 50.0 µM,90.5% (active)
same,growth inhibition,[4]; at 100.0 µM,87% (active)
same,growth inhibition,[5]; at 1.2 µM,-59%
same,growth inhibition,[5]; at 3.7 µM,-32%
same,growth inhibition,[5]; [16],31%
same,growth inhibition,[5]; at 11.0 µM,56%
same,growth inhibition,[5]; at 33.0 µM,92% (active)
same,growth inhibition,[5]; [17],97% (active)
same,growth inhibition,[5]; at 50.0 µM,94.8% (active)
same,growth inhibition,[5]; at 100.0 µM,89% (active)
same,growth inhibition,[6]; at 1.2 µM,-51%
same,growth inhibition,[6]; at 3.7 µM,-17%
same,growth inhibition,[6]; at 11.0 µM,73% (active)
same,growth inhibition,[6]; at 33.0 µM,94% (active)
same,growth inhibition,[6]; at 100.0 µM,89% (active)
same,growth inhibition,[7]; [16],18%
same,growth inhibition,[7]; [17],98% (active)
same,growth inhibition,[7]; at 50.0 µM,96.8% (active)
same,growth inhibition,[8]; at 1.2 µM,-16%
same,growth inhibition,[8]; at 3.7 µM,-19%
same,growth inhibition,[8]; at 11.0 µM,74% (active)
same,growth inhibition,[8]; at 33.0 µM,94% (active)
same,growth inhibition,[8]; at 100.0 µM,90% (active)
same,growth inhibition,[9]; [16],22%
same,growth inhibition,[9]; [17],96% (active)
same,growth inhibition,[9]; at 50.0 µM,93.9% (active)
same,growth inhibition,[10]; at 1.2 µM,-27%
same,growth inhibition,[10]; at 3.7 µM,1%
same,growth inhibition,[10]; [16],25%
same,growth inhibition,[10]; at 11.0 µM,62%
same,growth inhibition,[10]; at 33.0 µM,94% (active)
same,growth inhibition,[10]; [17],96% (active)
same,growth inhibition,[10]; at 50.0 µM,94.7% (active)
same,growth inhibition,[10]; at 100.0 µM,90% (active)
same,growth inhibition,[11]; at 1.2 µM,-23%
same,growth inhibition,[11]; at 3.7 µM,-41%
same,growth inhibition,[11]; at 11.0 µM,60%
same,growth inhibition,[11]; at 33.0 µM,93% (active)
same,growth inhibition,[11]; at 100.0 µM,91% (active)
same,growth inhibition,[12]; at 1.2 µM,-43%
same,growth inhibition,[12]; at 3.7 µM,-15%
same,growth inhibition,[12]; at 11.0 µM,70% (active)
same,growth inhibition,[12]; at 33.0 µM,93% (active)
same,growth inhibition,[12]; at 100.0 µM,88% (active)
same,growth inhibition,[13]; at 1.2 µM,-40%
same,growth inhibition,[13]; at 3.7 µM,-21%
same,growth inhibition,[13]; at 11.0 µM,73% (active)
same,growth inhibition,[13]; at 33.0 µM,92% (active)
same,growth inhibition,[13]; at 100.0 µM,89% (active)
same,growth inhibition,[14]; [16],34%
same,growth inhibition,[14]; [17],96% (active)
same,growth inhibition,[14]; at 50.0 µM,95.5% (active)
same,growth inhibition,[15]; at 1.2 µM,-7%
same,growth inhibition,[15]; at 3.7 µM,7%
same,growth inhibition,[15]; at 11.0 µM,85% (active)
same,growth inhibition,[15]; at 33.0 µM,93% (active)
same,growth inhibition,[15]; at 100.0 µM,89% (active)
